Screens: PubChem, National Center for Advancing Translational Sciences (NCATS)
pS6 MEF inh: reduces mTORC1 signaling in Tsc2 and p53 null MEF cells; Tsc2-/- p53-/- MEF, phospho-rpS6 immunofluorescence/PI, 24 h; Potency, µM (highest dose often 38.3 µM), without a hit: at the top dose activity change, negative = inhibition, actives largely listed as inhibitors; hit rate 0.78% among 44,000; AID 493208;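 further: plate controls were DMSO for no effect and rapamycin for full effect; nearly all actives have a fitted effect of over 50% in size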
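Plate MEFs (Tsc2-/-, p53-/-, empty vector) in DMEM/10% FBS; after 24 h add compound, incubate 24 h at 37 degree Celsius; fix in PFA/TX-100, block, stain phospho-rpS6 and 10 uM PI; scan at 488 nm; report % positive cells.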
HTT-AS promoter: activates huntingtin-antisense promoter activity; HEK293 HTT-AS promoter firefly luciferase reporter, 24 h; response scale: percent change from vehicle, -100% = no light; Potency, µM (series often up to 57.5 µM), without a hit: at the highest dose activity change, positive = activation, hits mostly activators; hit rate 0.24% among 48,000; AID 1508624; further: nearly all actives have a fitted effect of over 55% in size
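HEK293 luciferase promoter-reporter cells (2,500/well) plated 24 h, then compounds added at up to 57.5 uM final for 24 h at 37 °C. Firefly luminescence by Dual-Glo, normalized to vehicle (0%) and zero RLU (-100%).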
PMP22 txn: PMP22 gene transcription modulation; Potency, µM (titrated, usually from 57.5 µM), inactives show at the top dose activity change, negative = inhibition, usual class: inhibitors; hit rate 2% among 43,000; S16 Pmp22-F2sN Schwann cells, FLuc/NLuc coincidence luminescence, 24 h; AID 1508649; active means clear falling dose curves in both reporters; inconclusive means both reporters move, but less clearly or upward; inactive means either reporter flat; the % is the NLuc reporter signal; further: on the % scale 0 is the no-effect control and ±100 the full control effect
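Luminescent read-out of sequential FLuc and NLuc signals from a reporter embedded in the Pmp22 3' UTR of S16 Schwann cells, taken after 24 h compound exposure at 37C; compounds reducing both signals score as inhibitors of expression.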
HTT promoter inh: inhibitors of huntingtin promoter activity. Potency, µM (top dose mostly 57.5 µM), inactives show at the top dose activity change, negative = inhibition, hits mostly inhibitors. hit rate 0.93% among 48,000. HEK293 HTT promoter firefly luciferase reporter, 24 h; further: nearly all actives have a fitted effect of over 50% in size
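Firefly luciferase signal from promoter-reporter HEK293 cells was scaled between vehicle (0%) and zero RLU (-100%). Compounds were tested at final concentrations of up to 57.5 uM over 24 h at 37 degrees C. PTC124 at 50 uM final served as control inhibitor.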
S16 F2sN tox: cytotoxicity in S16 Pmp22-F2sN Schwann cells; S16 Pmp22-F2sN Schwann cells (luciferase reporters placed in the Pmp22 gene) viability, CellTiter-Glo, 24 h; Potency, µM (top dose mostly 57.5 µM), for inactives: at the highest dose activity change, negative = cytotoxicity, most hits filed as cytotoxic; hit rate 0.48% among 43,000; AID 1508642; further: on the % scale 0 is the no-effect control and ±100 the full control effect; nearly all actives have a fitted effect of over 65% in size
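Luminescence from CellTiter-Glo, read by CCD camera after a 15 min room-temperature incubation, served as the viability signal. Reporter Schwann cells (S16 Pmp22-F2sN) had been treated with pin-transferred compounds for 24 h at 37C.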
FH mod: Identification of activators of human fumarate hydratase by quantitative high-throughput screening | FH coupled MDH/diaphorase resazurin fluorescence, 15 min | Potency, µM (doses to about 79.9 µM), for inactives: at the top dose activity change, negative = inhibition, hits mostly inhibitors | hit rate 0.22% among 54,000; further: on the % scale 0 is the no-effect control and ±100 the full control effect; the screen sought activators but most active calls are inhibition curves; nearly all actives have a fitted effect of over 45% in size
Target sequence (P07954 whole entry, looked up): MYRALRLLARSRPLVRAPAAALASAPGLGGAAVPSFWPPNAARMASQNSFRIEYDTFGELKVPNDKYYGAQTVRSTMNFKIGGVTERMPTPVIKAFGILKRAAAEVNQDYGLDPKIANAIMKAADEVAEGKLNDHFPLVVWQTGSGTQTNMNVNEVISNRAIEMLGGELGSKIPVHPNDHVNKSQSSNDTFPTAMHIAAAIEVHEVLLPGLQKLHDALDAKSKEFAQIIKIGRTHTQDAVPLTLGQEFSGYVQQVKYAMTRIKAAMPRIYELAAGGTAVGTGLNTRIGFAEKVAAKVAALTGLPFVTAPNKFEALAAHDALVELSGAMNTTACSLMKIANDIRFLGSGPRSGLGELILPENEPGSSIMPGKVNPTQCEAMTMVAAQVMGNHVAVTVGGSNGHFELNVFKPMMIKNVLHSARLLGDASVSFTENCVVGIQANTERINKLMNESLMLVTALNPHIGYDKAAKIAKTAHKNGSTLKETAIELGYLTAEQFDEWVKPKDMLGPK
* = called active by the depositor; u = inconclusive; x = not tested or not shown; ! = not confirmed by another sample; [ ] = remark or other dose. In the library only some 3.3% were active in any assay of this set; here they are far more common. Unless noted, the call rests on the fitted dose curve; in most records, active means well fitted curve in the direction sought with a large enough effect; inconclusive means small, poorly fitted or top-dose-only effect, or another doubt; inactive means no such curve, though single readings can be large; an effect the other way counts as inactive or inconclusive. Potency means the concentration at half of the fitted maximal effect.

SMILES	pS6 MEF inh	HTT-AS promoter	PMP22 txn	HTT promoter inh	S16 F2sN tox	FH mod
CC(C)C1C(OC(=O)/C=C/c2ccccc2)CC2(C)OC2CCC2(C)OC2C1O (centres undefined)	x	x	x	x	x	-3%[53.3 µM]
Cc1nc2c(-c3ccccc3)c(C)[nH]n2c(=O)c1Cc1ccc(Br)cc1	u	-65%	9.5µM*	13µM*	10µM*	9%
CC(=O)Nc1cc(-c2nc3ccccc3s2)ccc1C	7%	6.3µM*	-4%	64%	-2%	-19%
CCCCC1CCC(c2nc(-c3ccncc3)no2)CC1 (centres undefined)	x	x	x	x	x	0%
Cc1c(C(=O)OC2CCCCCC2)[nH]c2c1C(=O)CC(c1ccccc1Cl)C2 (centres undefined)	-25%	-34%	u	u	-22%	-20%
COc1cccc(N2CCN(C(=O)c3ccc(NC(=O)c4nsc5ccccc45)cc3)CC2)c1	18%	-71%	u	14µM*	-29%	-21%
COc1cc2ccccc2cc1C(=O)Nc1cccc(-c2nc3cc(C)c(C)cc3o2)c1	6%	-74%	-39%	7.1µM*	18%	-2%
CC(C)CC(=O)OC[C@H]1O[C@@](COC(=O)CC(C)C)(O[C@H]2O[C@H](CO)[C@@H](O)[C@H](O)[C@H]2O)[C@@H](OC(=O)CC(C)C)[C@@H]1OC(=O)CC(C)C	x	x	x	x	x	-3%[20.6 µM]
Clc1ccc(CN[C@H]2CCN(c3ncc(Br)cn3)C2)c(Cl)c1	x	x	x	x	x	-8%
O=C(NCC(c1ccc2c(c1)OCO2)N1CCOCC1)C(=O)Nc1cccc(Cl)c1 (centres undefined)	-1%	-31%	-6%	-26%	1%	-12%
COc1ccccc1N1CCN(S(=O)(=O)c2cc(C(=O)Nc3ccc(Oc4ccccc4)cc3)ccc2F)CC1	-10%	-42%	u	1.4µM*	-28%	-22%
CCOc1ccccc1NC(=O)Cn1c(=O)n(CC(=O)NCc2ccccc2Cl)c(=O)c2sccc21	-3%	7%	u	-10%	28µM*	2%
CCc1cccc(NC(=O)c2ccc3c(=O)n4nc(Nc5ccccc5OC)sc4nc3c2)c1	-9%	-51%	4.5µM*	u	u	2%
C[C@@H]1C[C@@H](O)[C@@]2(CO)C(CO)=CCC[C@@H]2[C@@]12C[C@@H](c1ccoc1)OC2=O	x	x	x	x	x	0%[53.3 µM]
CN1CCN(C(CNC(=O)C(=O)Nc2cccc(Cl)c2)c2ccc3c(c2)OCO3)CC1 (centres undefined)	16µM*	-13%	u	-16%	u	-1%
COc1ccc2nc(N(Cc3cccnc3)C(=O)c3ccc4c(c3)OCCO4)sc2c1	7%	3%	5%	-4%	-2%	-1%
N=C(N)c1ccc2nc(-c3cc(CC(=O)NC(CC(=O)O)C(=O)O)cc(-c4cc(S(N)(=O)=O)ccc4O)c3O)[nH]c2c1 (centres undefined)	x	x	x	x	x	23%
O=C(O)C1(c2ccc(-c3ccc(Cl)c(Cl)c3)c(F)c2)CC1	x	x	x	x	x	-2%
Nc1c(C(=O)c2ccccc2)sc(Nc2ccc(Cl)c(Cl)c2)c1C(=O)Nc1ccccc1	-6%	-43%	u	28µM*	-15%	13%
CCOc1ccccc1C1CC(=O)NC(C)=C1C(=O)OC1CCCCCC1 (centres undefined)	-5%	-45%	u	32µM*	u	-19%
C=C1CC23CC1CCC2C12OC(=O)C(C)(CCC1O)C2C3C(=O)O (centres undefined)	x	x	x	x	x	2%[53.3 µM]
O=C(O)[C@@H]1C[C@H]2C[C@@H](CCc3nn[nH]n3)CC[C@H]2CN1	x	x	x	x	x	6%
CCOc1ccc(NC(=O)Cn2c(=O)n(CCCCCC(=O)NCc3ccccc3)c(=O)c3sccc32)cc1	u	1%	u	-9%	20µM*	16%
COc1ccc(-c2c(C)nn3c(NCCN4CCOCC4)cc(C)nc23)cc1OC	x	x	x	x	x	0%
Cc1cccc(-n2nnc(-c3nc(-c4cccs4)no3)c2N)c1C	0%	0.35µM*	5%	104%	1%	3%
SMILES	pS6 MEF inh	HTT-AS promoter	PMP22 txn	HTT promoter inh	S16 F2sN tox	FH mod
CCOc1c(Br)cc(C2CC(=O)Nc3cc4c(cc32)OCO4)cc1OC (centres undefined)	15µM*	-38%	u	u	u	-12%
COc1ccc(-c2nc(CN3CCC(C(=O)NCCCN4CCN(c5ccccc5F)CC4)CC3)c(C)o2)cc1OC	15µM*	-14%	u	-20%	u	-39%
Cc1ccc(CNC(=O)c2cccc(Nc3nc4ccccc4n4nnnc34)c2)cc1	0%	u	11µM*	19%	8.9µM*	-8%
Cc1cccc(N2CCN(S(=O)(=O)c3cc(C(=O)Nc4ccc(Oc5ccccc5)cc4)ccc3F)CC2C)c1 (centres undefined)	-13%	-46%	u	1µM*	-19%	1%
COc1ccc(C2CC(=O)c3cc(-c4nc(-c5ccc(Cl)cc5)cs4)c(=O)[nH]c3C2)cc1OC (centres undefined)	7%	-19%	22%	-18%	2%	2%
CCCCOC(=O)c1ccc(NC(=O)c2cc(=O)c3ccccc3o2)cc1	6%	0%	u	-17%	0%	-13%
CCc1ccccc1Nc1nn2c(=O)c3ccc(C(=O)NCc4ccccc4OC)cc3nc2s1	-1%	-25%	-20%	-14%	-4%	-3%
CCc1ccc(Nc2nc3c(S(=O)(=O)c4cccc(Cl)c4)nnn3c3ccsc23)cc1	2%	-23%	u	-17%	2%	-3%
CSC(Cc1ccc(Cl)cc1)C(=O)Nc1ccc(Cl)cc1C(=O)O (centres undefined)	x	x	x	x	x	-37%
COc1ccc(Nc2c3c(nc4ccc(NC(=O)c5ccc(F)cc5)cc24)CCCC3)cc1OC	0%	-28%	u	-23%	u	-17%
CCC(=O)Nc1nnc(SCc2cc(=O)c3cc(C)ccc3[nH]2)s1	8%	-33%	u	-29%	-25%	-2%
